# Source: PubChem BioAssay
# Active and inactive are the calls of the source.
# Legend:
# [1] = binders of probe aFSTL3 on microarray, primary screen, stem cell growth factor project, biochemical, small-molecule microarray, fluorescence 635/667 (AID 1064); conditions: higher = more signal;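 note: measures binding of the biotinylated anti-FSTL3 antibody to printed compounds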
# [2] = binders from COS7 lysate, DM2A8 probe, primary screen, torsin A project, cell lysate, small-molecule microarray, fluorescence 635/667 (AID 1065); conditions: higher = more signal, COS7 lysate expressing mutant human TOR1A
# [3] = binders of probe aFGF2 on microarray, primary screen, stem cell growth factor project, biochemical, small-molecule microarray, fluorescence 635/667 (AID 1067); conditions: higher = more signal;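 note: measures binding of biotinylated aFGF2 protein to printed compounds on slides; z-score merges feature fluorescence and signal-to-noise across triplicate slides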
# [4] = binders of probe aFGF10 on microarray, primary screen, stem cell growth factor project, biochemical, small-molecule microarray, fluorescence 635/667 (AID 1071); conditions: higher = more signal;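 note: score merges 667 nm spot intensity and signal to noise from triplicate slides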
# [5] = target: Neurogenic locus notch homolog protein 2 (Homo sapiens) (UniProt Q04721); assay: Notch2 binders on small-molecule microarrays, primary screen, biochemical, small-molecule microarray, 635 nm fluorescence, stem cell growth factors (AID 1073); conditions: Notch2 binding, higher = more signal
# Neurogenic locus notch homolog protein 2 (Homo sapiens), sequence (Q04721 whole entry, looked up, canonical isoform): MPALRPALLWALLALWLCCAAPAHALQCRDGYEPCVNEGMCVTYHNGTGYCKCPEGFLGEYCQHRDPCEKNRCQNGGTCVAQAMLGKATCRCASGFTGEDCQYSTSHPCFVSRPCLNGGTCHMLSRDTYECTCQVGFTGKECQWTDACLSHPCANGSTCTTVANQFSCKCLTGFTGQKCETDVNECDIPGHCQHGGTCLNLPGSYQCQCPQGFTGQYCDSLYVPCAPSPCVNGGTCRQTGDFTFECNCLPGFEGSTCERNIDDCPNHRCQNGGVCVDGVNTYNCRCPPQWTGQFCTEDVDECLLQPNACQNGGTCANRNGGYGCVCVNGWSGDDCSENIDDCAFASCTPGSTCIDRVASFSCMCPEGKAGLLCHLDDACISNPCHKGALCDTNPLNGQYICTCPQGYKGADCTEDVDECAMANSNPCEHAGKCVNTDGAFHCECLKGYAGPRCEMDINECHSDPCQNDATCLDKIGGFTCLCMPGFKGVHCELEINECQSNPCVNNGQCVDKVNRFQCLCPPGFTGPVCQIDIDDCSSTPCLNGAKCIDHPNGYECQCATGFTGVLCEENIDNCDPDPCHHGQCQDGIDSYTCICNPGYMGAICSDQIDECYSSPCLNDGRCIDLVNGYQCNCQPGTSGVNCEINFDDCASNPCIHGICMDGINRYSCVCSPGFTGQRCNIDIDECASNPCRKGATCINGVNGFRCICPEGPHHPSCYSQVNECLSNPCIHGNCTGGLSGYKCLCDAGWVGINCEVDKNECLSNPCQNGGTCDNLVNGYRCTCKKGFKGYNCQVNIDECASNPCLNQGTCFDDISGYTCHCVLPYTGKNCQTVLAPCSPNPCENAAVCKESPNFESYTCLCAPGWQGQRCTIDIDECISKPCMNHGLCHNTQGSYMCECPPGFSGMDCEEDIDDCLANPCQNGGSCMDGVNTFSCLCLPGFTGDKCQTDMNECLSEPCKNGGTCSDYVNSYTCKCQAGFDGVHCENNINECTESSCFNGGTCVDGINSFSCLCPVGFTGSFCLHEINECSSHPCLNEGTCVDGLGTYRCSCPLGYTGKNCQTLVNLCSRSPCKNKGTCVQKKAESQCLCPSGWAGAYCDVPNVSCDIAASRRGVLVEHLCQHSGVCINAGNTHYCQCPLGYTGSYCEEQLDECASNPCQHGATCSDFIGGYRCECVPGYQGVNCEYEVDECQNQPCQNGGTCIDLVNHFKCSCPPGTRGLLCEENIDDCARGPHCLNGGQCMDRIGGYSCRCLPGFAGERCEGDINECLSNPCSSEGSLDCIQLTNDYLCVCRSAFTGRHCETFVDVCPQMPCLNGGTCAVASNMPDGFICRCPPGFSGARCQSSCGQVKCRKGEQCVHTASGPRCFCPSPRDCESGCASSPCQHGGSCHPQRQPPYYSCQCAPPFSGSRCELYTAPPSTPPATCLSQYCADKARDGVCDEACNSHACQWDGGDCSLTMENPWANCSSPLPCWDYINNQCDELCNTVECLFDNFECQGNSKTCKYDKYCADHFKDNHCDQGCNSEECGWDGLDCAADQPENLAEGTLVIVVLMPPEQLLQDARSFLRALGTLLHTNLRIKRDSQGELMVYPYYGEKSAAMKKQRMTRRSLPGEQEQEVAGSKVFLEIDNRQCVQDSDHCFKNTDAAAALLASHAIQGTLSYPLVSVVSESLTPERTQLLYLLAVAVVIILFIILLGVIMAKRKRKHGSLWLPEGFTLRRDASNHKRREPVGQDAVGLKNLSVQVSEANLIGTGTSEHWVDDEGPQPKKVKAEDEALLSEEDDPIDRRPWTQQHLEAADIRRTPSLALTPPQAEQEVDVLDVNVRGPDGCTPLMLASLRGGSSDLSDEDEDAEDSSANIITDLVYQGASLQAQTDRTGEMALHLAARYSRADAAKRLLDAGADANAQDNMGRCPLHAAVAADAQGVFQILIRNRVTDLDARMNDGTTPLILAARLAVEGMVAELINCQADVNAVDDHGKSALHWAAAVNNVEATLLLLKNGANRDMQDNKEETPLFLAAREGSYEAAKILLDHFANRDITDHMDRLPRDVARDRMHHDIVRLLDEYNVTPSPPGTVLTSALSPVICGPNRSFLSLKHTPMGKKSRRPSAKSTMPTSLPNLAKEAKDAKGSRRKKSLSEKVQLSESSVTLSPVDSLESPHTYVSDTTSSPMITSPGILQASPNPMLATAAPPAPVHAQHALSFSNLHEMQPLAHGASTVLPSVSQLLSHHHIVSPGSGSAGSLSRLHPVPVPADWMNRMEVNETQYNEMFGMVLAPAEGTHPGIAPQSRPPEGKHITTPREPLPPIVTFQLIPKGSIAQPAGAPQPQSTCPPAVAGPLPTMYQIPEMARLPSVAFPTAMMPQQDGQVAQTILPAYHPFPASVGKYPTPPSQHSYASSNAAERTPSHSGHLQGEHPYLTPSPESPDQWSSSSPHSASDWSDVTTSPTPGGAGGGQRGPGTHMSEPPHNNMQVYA
# [6] = target: Pro-neuregulin-1, membrane-bound isoform (Homo sapiens) (UniProt Q02297); assay: NRG1 binders on small-molecule microarrays, primary screen, psychiatric disease protein project, biochemical, small-molecule microarray, fluorescence 635/667 (AID 1075); conditions: NRG1 binding, 635 nm fluorescence, higher = more signal;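 note: score combines 667 nm spot fluorescence with signal to noise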
# Pro-neuregulin-1, membrane-bound isoform (Homo sapiens), sequence (Q02297 whole entry, looked up, the tested form may be a part, canonical isoform): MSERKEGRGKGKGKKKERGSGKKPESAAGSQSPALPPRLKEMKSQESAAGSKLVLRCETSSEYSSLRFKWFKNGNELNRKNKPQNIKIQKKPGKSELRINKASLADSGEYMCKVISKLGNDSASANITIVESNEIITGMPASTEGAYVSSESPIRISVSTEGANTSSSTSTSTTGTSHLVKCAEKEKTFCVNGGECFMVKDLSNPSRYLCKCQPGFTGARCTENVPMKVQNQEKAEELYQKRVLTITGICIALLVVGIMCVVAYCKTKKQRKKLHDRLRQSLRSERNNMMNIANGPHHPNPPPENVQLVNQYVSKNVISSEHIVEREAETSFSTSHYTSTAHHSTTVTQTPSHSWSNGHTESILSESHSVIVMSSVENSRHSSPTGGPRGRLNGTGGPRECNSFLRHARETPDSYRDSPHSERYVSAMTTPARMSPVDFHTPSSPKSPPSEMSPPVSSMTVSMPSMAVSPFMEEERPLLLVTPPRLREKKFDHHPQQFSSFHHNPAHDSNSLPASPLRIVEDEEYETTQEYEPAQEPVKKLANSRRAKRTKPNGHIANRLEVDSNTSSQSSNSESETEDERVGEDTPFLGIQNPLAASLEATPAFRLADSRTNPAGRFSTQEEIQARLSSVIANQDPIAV
# [7] = tested on: Neuregulin-1 EGF-like domain; assay: binders of neuregulin-1 EGF-like domain, primary screen, biochemical, small-molecule microarray, 635 nm fluorescence (AID 1081); conditions: small-molecule microarray binding, higher = more signal;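 note: binding of the protein to compounds printed on small-molecule microarray slides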
# [8] = FRG1 promoter luciferase signal modulators, primary screen, FRG1 inhibition for FSHD, cell-based, C2C12 myotubes, firefly/Renilla luciferase, luminescence (AID 1084); conditions: higher = more signal, called active from +8 up or from −8 down
# [9] = binders of probe aFST on microarray, primary screen, stem cell growth factor project, biochemical, small-molecule microarray, fluorescence 635/667 (AID 1086); conditions: higher = more signal;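 note: score merges 667 nm fluorescence with signal-to-noise of each printed compound spot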
# [10] = binders of probe aHhip on microarray, primary screen, stem cell growth factor project, biochemical, small-molecule microarray, fluorescence 635/667 (AID 1087); conditions: higher = more signal;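 note: score merges spot fluorescence at 667nm with spot signal to noise ratio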
# [11] = tested on: PRMT1 (protein arginine N-methyltransferase 1); assay: PRMT1 binders on small-molecule microarrays, primary screen, biochemical, small-molecule microarray, 635 nm fluorescence (AID 1088); conditions: small-molecule microarray binding, higher = more signal;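 note: binding of Prmt1 protein to compounds spotted on small-molecule microarray slides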
# [12] = yeast growth modulation, basal conditions, primary screen, YJM789 clinical isolate, OD600, 24 h (AID 1089);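 note: growth of clinical yeast isolate S. cerevisiae YJM 789 seeded 1000 cells per well; test concentration not given here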; conditions: S. cerevisiae YJM789 growth, higher = more signal, called active from +8 up or from −8 down
# [13] = fission yeast growth modulation, primary screen, strain 972, OD600, 24 h, no modulator (AID 1090);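 note: basal condition with compound alone and no growth modifier present; test concentration not given here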; conditions: S. pombe 972 growth, higher = more signal, called active from +8 up or from −8 down
# [14] = S. cerevisiae growth modulation with rapamycin, primary screen, strain BY4716, OD600, 96 h (AID 1091); conditions: higher = more signal, called active from +8 up or from −8 down; note: test concentration not given here
# [15] = target: Torsin-1A-interacting protein 2 (Homo sapiens) (UniProt Q8NFQ8); assay: LULL1 binders on small-molecule microarray, primary screen, cell lysate, human LULL1 lysate, 635/667 nm fluorescence (AID 1092); conditions: hLULL1 lysate binding, 635 nm fluorescence, higher = more signal;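 note: probe is lysate of COS7 cells overexpressing human LULL1; score merges per-feature 667 nm fluorescence with signal-to-noise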
# Torsin-1A-interacting protein 2 (Homo sapiens), sequence (Q8NFQ8 whole entry, looked up): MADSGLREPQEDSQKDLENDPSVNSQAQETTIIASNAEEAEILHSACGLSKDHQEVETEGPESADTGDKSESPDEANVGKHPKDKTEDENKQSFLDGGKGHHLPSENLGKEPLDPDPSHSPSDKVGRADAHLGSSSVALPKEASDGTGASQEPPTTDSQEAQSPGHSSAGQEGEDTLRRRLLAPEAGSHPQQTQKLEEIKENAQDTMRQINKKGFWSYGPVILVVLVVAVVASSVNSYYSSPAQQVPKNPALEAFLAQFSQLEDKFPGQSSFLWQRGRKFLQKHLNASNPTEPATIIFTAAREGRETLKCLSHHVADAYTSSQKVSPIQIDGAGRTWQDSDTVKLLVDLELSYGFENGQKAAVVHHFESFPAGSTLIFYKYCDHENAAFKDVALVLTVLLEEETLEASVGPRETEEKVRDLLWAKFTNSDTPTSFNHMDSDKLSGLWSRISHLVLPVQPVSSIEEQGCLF
# [16] = E. coli growth modulation, two-sided OD650, primary screen, E. coli filamentation project, strain DRC41, 24 h (AID 1093); conditions: OD650, 24 h, higher = more signal, called active from +8 up or from −8 down;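 note: MC1000 strain lacking acrAB efflux and sulA so SOS filamentation is blocked; test concentration not given here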
# [17] = small-molecule microarray binders of probe aLefty2, primary screen, biochemical, biotinylated probe, 635/667 nm fluorescence (AID 1094); conditions: higher = more signal;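 note: score merges spot fluorescence near 667 nm with spot signal-to-noise ratio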
# [18] = tested on: Noggin (protein binding on small-molecule microarray); assay: Noggin binders on small-molecule microarray, primary screen, biochemical, 635/667 nm fluorescence (AID 1095); conditions: 635 nm fluorescence, higher = more signal;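 note: score merges 667 nm feature fluorescence with signal to noise over triplicate slides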
# [19] = target: Neurogenic locus notch homolog protein 3 (Homo sapiens) (UniProt Q9UM47); assay: NOTCH3 binders on small-molecule microarray, primary screen, biochemical, 635/667 nm fluorescence (AID 1096); conditions: NOTCH3 binding, 635 nm fluorescence, higher = more signal
# [20] = small-molecule microarray binders of probe aEGFR, primary screen, biochemical, biotinylated probe, 635/667 nm fluorescence (AID 1097); conditions: higher = more signal;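 note: probe is a biotinylated anti-EGFR antibody binding compounds printed on slides; score combines fluorescence near 667 nm and signal to noise of each spot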
SMILES,composite z-score [1],composite z-score [2],composite z-score [3],composite z-score [4],composite z-score [5],composite z-score [6],composite z-score [7],z-score [8],composite z-score [9],composite z-score [10],composite z-score [11],z-score [12],z-score [13],z-score [14],composite z-score [15],z-score [16],composite z-score [17],composite z-score [18],composite z-score [19],composite z-score [20]
CC(C)=NOC[C@@H](C)[C@H](OCc1ccccc1)C(C)C,0.245,-0.381,-0.147,-0.303,-0.885,-0.277,-0.372,0.755 (inactive),-0.21,0.163,-0.465,0.682 (inactive),-0.207 (inactive),0.752 (inactive),-0.602,0.0184 (inactive),-0.127,1.06,-1.12,-0.0656
O=C1[C@H]2[C@H]3[C@H](O)[C@H](O)CC(=NO[C@@H]4O[C@H](CO)[C@@H](O)[C@H](O)[C@H]4O)[C@H]3CC[C@H]2C(=O)N1c1cccc(Oc2ccccc2)c1,-0.249,0.128,-0.0867,0.435,0.387,-0.106,0.843,0.0203 (inactive),-0.278,-0.0024,0.69,-0.513 (inactive),0.0816 (inactive),-0.642 (inactive),0.543,0.563 (inactive),-0.253,0.329,0.861,-0.0549
CO[C@@H]1COC(=O)CC=C[C@H](C)[C@H](OC)COC(=O)[C@H](C)NC(=O)CC=C[C@H]1C,-0.729,1.42,-0.132,-0.267,-0.316,-0.63,0.347,-0.175 (inactive),0.0458,-0.0491,1.53,0.419 (inactive),-0.245 (inactive),0.329 (inactive),-0.207,1.2 (inactive),-0.228,1.83,0.273,-0.0109
O=C1OCCC=C1C(O)CCc1ccccc1 (stereo not given),-0.209,0.652,-0.0885,0.37,0.327,-0.192,0.375,0.667 (inactive),0.285,-0.0645,-1.06,-0.857 (inactive),-0.113 (inactive),-0.665 (inactive),-0.119,0.353 (inactive),-0.0324,0.433,0.67,0.0009
CC(=O)OC[C@H]1O[C@@H](ON=C(C)CCN2CCCc3nc(C)c(C)cc32)[C@H](OC(C)=O)[C@@H](OC(C)=O)[C@@H]1OC(C)=O,-0.63,0.165,-0.127,0.76,1.41,0.394,1.07,0.935 (inactive),0.139,-0.0618,1.55,0.215 (inactive),0.0313 (inactive),0.427 (inactive),0.993,-0.722 (inactive),-0.136,0.952,1.11,0.0781
